# Test results: PubChem BioAssay (NCI)
# Where “and” joins values, the source holds several entries; their conditions need not be identical. Identical values can stand only once. About 79,000 compounds went through this panel and 15% of them were active in at least one assay; those are over-represented in the sample as a whole. Unmarked numbers belong to inactive results. Calls of active or inactive are those of the source. Rule as the data show it: active = growth inhibition above about 70%; inactive = the rest.
# Test: NCI Yeast Anticancer Drug Screen. Data for the mlh1 rad18 strain (AID 175)
# Details: S. cerevisiae mlh1 rad18 strain growth inhibition, active compounds read high
# Experimental: Growth inhibition of yeast strains with defined genetic alterations is measured as a screen for potential anti-cancer activity. Selected strains with alterations in DNA damage repair or cell cycle control were exposed to compounds and growth inhibition was measured relative to vehicle treated controls. The strain used in this assay is mlh1 rad18
# [1] = at 5.0 µM (retest, dose inferred, filed as 0.5)
# [2] = at 50.0 µM (retest, dose inferred, filed as 5.0)
Structure (SMILES),growth inhibition [1],growth inhibition [2],growth inhibition (at 50.0 µM)
OC1CCCC[CH]1[Hg][Cl] (configuration not stated),100% (active),100% (active),99.5% (active)
Sc1ccc(Cl)cc1,9%,64%,13.9% and 31.5%
NP(N)(=O)Nc1ccccc1,-2%,0%,3.6%
CCCCCCCCCCCCNCCc1ccccc1,99% (active),98% (active),98.8% (active)
c1ccc(P(CC[As](c2ccccc2)c2ccccc2)CC[As](c2ccccc2)c2ccccc2)cc1,80% (active),80% (active),88.6% (active)
CSc1ccc(NC(=O)C2c3[nH]c4ccccc4c3C3CCC(C(C)(C)C)CC3C2C(=O)O)cc1 (configuration not stated),11%,26%,46%
Cc1cn(CC2C=CC(CS[As](C)C)O2)c(=O)[nH]c1=O (configuration not stated),-1%,84% (active),99.1% (active)
CCCCCCCCCCCCCCCCCC[N+](C)(C)C,97% (active),96% (active),89.8% (active)
CC(C)c1c(O)c(O)c2c(c1O)C(=O)C(O)=C1C(C)(C)CCC[C@@]12C,86% (active),89% (active),80.4% (active)
Cc1ccccc1C(=O)CN,-1%,-3%,12.9%
COc1cc2ccccc2c2cc([N+](=O)[O-])oc12,89% (active),88% (active),88.3% (active)
COC1C(O)C(C)OC(OC2C(Oc3cccc4c(O)c5c(=O)oc6ccc(C)c7c(=O)oc(c34)c5c67)OC(C)C(O)C2O)C1O (configuration not stated),-2%,-4%,46.2%
CC1CC(C)CC(C)C(O)/C(C#N)=C/C=C/CC(C2CCCC2C(=O)O)OC(=O)CC(O)C(C)C1 (configuration not stated),98% (active),98% (active),91.6% (active)
O=[N+]([O-])c1cc(S(=O)(=O)F)ccc1Cl,32%,54%,92.8% (active)
